In the library only some 7.1% were active in any assay of this set; here they are far more common.
Pyk2 oligo antag – antagonists of human Pyk2 oligomerization | Q14289 | Q293 cells, Pyk2 FERM NanoBiT luminescence; active compounds read low | z-score (the deposit names both 25 µM and 10 µM) | 99,000 compounds, 0.83% hits | AID 1347419;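 active = Z-score of -3 or lower, scaled per plate to the spread of control and sample wells; inactive = z-score above -3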;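 note: negative z-score means lost luminescence so less FERM oligomerization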
Cav32 inh – inhibitors of human Cav3.2 T-type calcium channel; O95180; Cav3.2-expressing cells, Fluo-4 calcium fluorescence FDSS; active compounds read low; B-score at 10 µM; 100,000 compounds, 4% hits;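 active = single-dose well whose peak fluorescence ratio is a statistical outlier from its plate by either plate-standardised score or position-corrected B-score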
M1 agonist – agonists of M1 muscarinic receptor; CHO-M1 cells, Fluo-4 calcium fluorescence, agonist mode; active compounds read high; B-score at 10 µM; 64,000 compounds, 3% hits;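 active = fluorescence rise, raw or as B-score row- and column-corrected plate score, outside the 99.7% band of its plate's samples, either direction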
M1 antagonist – M1 muscarinic receptor (rat) antagonism. B-score at 10 µM. CHO-M1 cells, Fluo-4 calcium, ACh EC80 antagonist mode; active compounds read low. P08482. 64,000 compounds, 3.4% hits. AID 628;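 active = calcium fluorescence response, raw or row-and-column corrected B-score, differing from the plate sample mean either way at a set confidence level, mostly lower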
M1 antag conf – confirmation of rat M1 muscarinic receptor antagonists | shares compounds with M1 antagonist | CHO-M1 cells, Fluo-4 calcium, ACh EC80 antagonism; active compounds read low | calcium response (max-min fluorescence) at 10 µM | 1,700 compounds, 43% hits | AID 677;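 active = calcium response below the same-plate mean of wells given acetylcholine alone at its 80%-effect dose, minus 3 SD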;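 note: raw fluorescence intensity difference in arbitrary instrument units and not normalized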
mGluR4 antag – mGluR4 (human) activity, M1 antagonist secondary assay; fluorescence response (max-min) at 10 µM; 1,700 compounds, 0.9% hits; CHO-mGluR4 calcium flux, Fluo-4 fluorescence, glutamate EC80; active compounds read low; shares compounds with M1 antagonist;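 active = fluorescence response below the plate's average for near-maximal glutamate wells, less 3 SD of those wells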;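 note: raw unnormalized fluorescence span taken in the window right after glutamate addition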
The depositor's hits bear a star; x = no result shown.

SMILES	Pyk2 oligo antag	Cav32 inh	M1 agonist	M1 antagonist	M1 antag conf	mGluR4 antag
COc1cccc(-n2cnc3sc(C)c(C)c3c2=O)c1	-0.09	x	x	x	x	x
COc1ccc(NC(=O)CSc2nnc(Cc3cccn3C)n2-c2ccc(F)cc2)cc1OC	x	-1.7	-0.19	-0.14	x	x
Cc1ccc(S(=O)(=O)N2CCC(C(=O)NCCN3CCCCCC3)CC2)cc1	-0.76	-0.034	-0.47	-3.5*	527*	217
COc1cc2c(=O)n(Cc3ccco3)c(=O)n(CC(=O)c3ccc(Br)cc3)c2cc1OC	-1.4	x	-0.61	-0.23	x	x
O=C(NC1CCCCC1)c1ccc(S(=O)(=O)NCc2ccco2)cc1	1.1	-0.46	-1.3	-2.4*	634	228
CCOC(=O)c1nnc2cc(-c3ccccc3)nn2c1C	-1.2	0.24	0.79	-2.6*	640	231
CSc1cccc(NC(=O)CSc2nc3ccccc3o2)c1	1.2	-3.6	-0.012	-3.3*	577	272
OC(COCc1ccc(Cl)cc1)CN1CCN(CC(O)COCc2ccc(Cl)cc2)CC1 (centres undefined)	1.6	-2.2	0.68	-1.9*	444*	255
CC1CCCCN1CCCNC(=O)C1CCN(c2nc3ccccc3o2)CC1 (centres undefined)	x	x	-0.38	-4.1*	67*	242
CCOC(=O)Nc1ccc2c(c1)N(C(=O)N1CCN(C)CC1)c1ccccc1S2	-1.9	0.51	0.041	-15*	14*	268
CCn1c(SCc2nc3ccccc3nc2C)nnc1-c1cccs1	1.1	0.48	-0.26	0.028	x	x
COC(=O)c1ccccc1NC(=O)NCC1CCCO1 (centres undefined)	-0.19	0.42	0.0033	-1.9*	469	237
CCC1CCCCN1CCCNC(=O)c1cn(CC(C)C)c(=O)c2cc(OC)c(OC)cc12 (centres undefined)	0.54	0.22	0	-1.2*	458*	250
COC(=O)/C=c1/s/c(=C(/C#N)C(=O)N2CCCCC2)n(-c2ccccc2)c1=O	x	x	0.047	0.07	x	x
Cc1cccc(Cn2c(Sc3nc(C)cs3)nc3c2c(=O)[nH]c(=O)n3C)c1	-0.23	0.52	-0.64	-7.1*	524*	276
NCCCCCc1nnc(SC/C=C/c2ccccc2)o1	1	0.5	0.011	-3.6*	450*	275
COC(C[C@@H](O)C[C@H](O)COCc1ccccc1)OC	x	0.48	x	x	x	x
Cc1cccn2c(=O)c3cc(C(=O)NC4CCCC4)c(=N)n(C4CCCC4)c3nc12	-1	-4	-0.098	-4.8*	367*	258
CN(C)c1ccc(-c2cc([C@H]3[C@@H]4C=CCC[C@@]4(C)C(=O)N3Cc3ccccc3)ccc2F)cc1	x	0.0068	x	x	x	x
COc1ccccc1[C@@H]1C(c2cccc(C)c2)=NN(c2ccccc2)[C@H]1C(=O)N1CCOC1=O	x	-0.33	x	x	x	x
O=C(N1CCN(CCO)CC1)N1c2ccccc2C=Cc2ccccc21	0.41	1.5	0.0064	-3.2*	437*	237
CCOc1cc(NC(=O)c2ccccc2C)c(OCC)cc1NC(=O)C1=Cc2ccccc2OC1	-0.21	0.15	x	x	x	x
O=C(Nc1ccc2nc(-c3ccc(Br)o3)[nH]c2c1)c1cccs1	0.96	x	1.2	-0.4	x	x
Cc1cc(C)cc(N(CC(=O)NCCSc2ccccn2)S(=O)(=O)c2ccccc2)c1	-2.5	-3	x	x	x	x
CN1CCN(C(=O)c2ccccc2NC(=O)Cc2ccccc2)CC1	0.65	1	-0.082	-0.057	x	x
SMILES	Pyk2 oligo antag	Cav32 inh	M1 agonist	M1 antagonist	M1 antag conf	mGluR4 antag
CCOC(=O)C1(S(=O)(=O)c2ccc(Cl)cc2)CCN(Cc2ccc(C)cc2)CC1	-0.94	-2.5	x	x	x	x
O=C(NC1CCN(Cc2ccccc2)CC1)C1COc2ccccc2O1 (centres undefined)	0.82	0.028	-0.023	-4.5*	377*	252
CS(=O)(=O)N1CCC(C(=O)Nc2cccc(C(F)(F)F)c2)CC1	0.64	0.42	-0.3	0.72	x	x
CCOC(=O)N1CCN(CC(O)COCC2=CCC3CC2C3(C)C)CC1 (centres undefined)	-0.88	0.024	-1.8	-6.3*	456*	272
CC(CN1CCCCC1)OC(=O)c1ccc2c(c1)OCO2 (centres undefined)	-0.15	0.29	1.1	-2.7*	457	221
O=S(=O)(Nc1ccc(Cc2ccncc2)cc1)c1cccs1	-0.48	-0.008	x	x	x	x
Cc1nn(C(C)(C)C)c(OC(=O)c2ccc3c(c2)OCO3)c1S(=O)(=O)c1ccccc1	-2.6	-2.8	-0.23	0.38	x	x
Cc1ccc(C(=O)NC(=S)Nc2ccc(Oc3ccc(Cl)cc3)cc2)cc1	0.18	-0.99	x	x	x	x
